According to PubChem BioAssay (NCATS):
Results filed as inconclusive are left out. Some of the results follow. Active and inactive are the calls of the source. Unless noted, the call rests on the fitted dose curve; in most records, active means well fitted curve in the direction sought with a large enough effect; inconclusive means small, poorly fitted or top-dose-only effect, or another doubt; inactive means no such curve, though single readings can be large; an effect the other way counts as inactive or inconclusive.

Key:
[1] = target: Ferritin light chain (Equus caballus) (UniProt P02791); test: qHTS Validation Assay for Identification of Novel General Anesthetics (AID 2323); further: series mostly up to about 77 µM
Ferritin light chain (Equus caballus), sequence (P02791 2-175 limits assumed): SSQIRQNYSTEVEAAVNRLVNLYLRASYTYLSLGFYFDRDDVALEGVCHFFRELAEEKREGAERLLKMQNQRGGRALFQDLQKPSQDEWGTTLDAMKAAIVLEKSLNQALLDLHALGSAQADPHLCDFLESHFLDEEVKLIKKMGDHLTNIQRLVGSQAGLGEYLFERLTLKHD
How it was run: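 10 uM horse-spleen apoferritin + 1-AMA (50% saturated, PBS); cpd pin-transferred, 10 min RT. Ex 380/Em 535 nm endpoint. Activity normalized between free 1-AMA and 1-AMA/apoferritin; 4-parameter Hill fit of concentration-response.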

[2] = target: ATP-dependent DNA helicase Q1 (Homo sapiens) (UniProt P46063); test: qHTS Validation Assay for Inhibitors of RecQ-Like Dna Helicase 1 (RECQ1) (AID 2353)
ATP-dependent DNA helicase Q1 (Homo sapiens), sequence (P46063 whole entry, looked up): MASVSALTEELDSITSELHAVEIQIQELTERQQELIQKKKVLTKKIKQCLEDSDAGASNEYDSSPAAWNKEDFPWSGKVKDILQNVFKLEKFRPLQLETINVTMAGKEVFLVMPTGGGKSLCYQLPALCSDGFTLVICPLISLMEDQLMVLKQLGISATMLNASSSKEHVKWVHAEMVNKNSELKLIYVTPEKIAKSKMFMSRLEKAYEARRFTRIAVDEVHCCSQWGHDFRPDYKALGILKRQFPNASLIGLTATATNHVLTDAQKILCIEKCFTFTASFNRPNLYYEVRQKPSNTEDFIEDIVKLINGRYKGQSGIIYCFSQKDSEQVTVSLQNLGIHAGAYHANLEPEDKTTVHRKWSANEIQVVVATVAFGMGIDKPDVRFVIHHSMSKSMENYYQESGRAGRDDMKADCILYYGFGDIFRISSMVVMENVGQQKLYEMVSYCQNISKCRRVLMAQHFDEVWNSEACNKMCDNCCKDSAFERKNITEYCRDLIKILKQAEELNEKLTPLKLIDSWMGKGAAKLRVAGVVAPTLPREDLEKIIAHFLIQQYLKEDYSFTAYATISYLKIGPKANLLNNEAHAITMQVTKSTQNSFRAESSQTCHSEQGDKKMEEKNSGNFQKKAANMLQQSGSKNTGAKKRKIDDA
How it was run: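 RECQ1T1 50 nM; forked duplex (20 bp + 30-nt ss tails) 200 nM, ATP 2 mM final; pH 8.0, 2 mM MgCl2, 2.5 ug/ml poly(dI-dC); 15 min compound preincubation; discontinuous kinetic read over 2 h at RT.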

[3] = target: RecQ-like DNA helicase BLM (Homo sapiens) (UniProt P54132); test: qHTS Validation Assay for Inhibitors of Bloom's syndrome helicase (BLM) (AID 2364)
RecQ-like DNA helicase BLM (Homo sapiens), sequence (P54132 whole entry, looked up): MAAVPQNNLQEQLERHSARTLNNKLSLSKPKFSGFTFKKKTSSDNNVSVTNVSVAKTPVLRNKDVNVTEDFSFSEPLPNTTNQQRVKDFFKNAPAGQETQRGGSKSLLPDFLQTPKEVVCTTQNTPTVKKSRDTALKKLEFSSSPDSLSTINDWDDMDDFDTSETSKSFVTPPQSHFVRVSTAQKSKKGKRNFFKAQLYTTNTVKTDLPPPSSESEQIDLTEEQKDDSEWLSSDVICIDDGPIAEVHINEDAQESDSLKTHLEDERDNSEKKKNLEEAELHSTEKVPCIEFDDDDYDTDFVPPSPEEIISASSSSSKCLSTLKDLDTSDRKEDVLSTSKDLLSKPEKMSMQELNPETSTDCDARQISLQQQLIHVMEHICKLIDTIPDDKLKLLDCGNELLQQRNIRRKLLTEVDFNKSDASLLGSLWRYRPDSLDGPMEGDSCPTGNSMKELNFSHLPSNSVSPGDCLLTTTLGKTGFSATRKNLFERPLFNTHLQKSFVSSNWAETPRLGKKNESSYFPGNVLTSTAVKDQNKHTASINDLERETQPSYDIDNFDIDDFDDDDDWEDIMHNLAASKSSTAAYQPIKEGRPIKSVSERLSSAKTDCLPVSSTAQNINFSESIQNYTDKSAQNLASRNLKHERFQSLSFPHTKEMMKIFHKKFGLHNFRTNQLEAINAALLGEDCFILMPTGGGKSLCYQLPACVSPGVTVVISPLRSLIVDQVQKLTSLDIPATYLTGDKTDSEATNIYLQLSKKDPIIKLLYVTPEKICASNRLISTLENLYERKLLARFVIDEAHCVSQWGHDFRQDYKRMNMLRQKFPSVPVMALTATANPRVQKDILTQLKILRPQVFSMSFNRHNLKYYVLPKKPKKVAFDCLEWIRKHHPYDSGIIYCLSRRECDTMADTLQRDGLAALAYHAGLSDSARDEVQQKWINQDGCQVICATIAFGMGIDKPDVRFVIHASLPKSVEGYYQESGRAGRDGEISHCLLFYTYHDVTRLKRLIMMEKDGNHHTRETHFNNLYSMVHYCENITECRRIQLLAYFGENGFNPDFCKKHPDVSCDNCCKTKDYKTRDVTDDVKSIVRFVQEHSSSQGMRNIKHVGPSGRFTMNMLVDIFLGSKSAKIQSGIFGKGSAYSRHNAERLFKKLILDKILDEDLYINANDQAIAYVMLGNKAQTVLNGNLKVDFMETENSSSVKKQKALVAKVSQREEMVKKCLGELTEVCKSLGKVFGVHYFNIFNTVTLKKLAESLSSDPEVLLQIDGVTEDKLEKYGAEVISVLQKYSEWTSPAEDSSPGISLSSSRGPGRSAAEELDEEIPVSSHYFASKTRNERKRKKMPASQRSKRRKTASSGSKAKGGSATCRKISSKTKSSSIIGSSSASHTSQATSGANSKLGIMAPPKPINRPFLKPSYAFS
How it was run: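 BLM 50 nM in 25 mM Tris-HCl pH 8.0, 5 mM NaCl, 2 mM MgCl2, 1 mM DTT, 0.01% Tween-20, 2.5 ug/ml poly(dI-dC); 15 min cpd preinc, RT. Start: 200 nM forked DNA + 2 mM ATP (final). TAMRA read, 2 reads 2 h apart.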

[4] = Cytometric Cell-Based qHTS for Inhibitors of the mTORC1 Signaling Pathway in MEF (Tsc2-/-, p53-/-) Cells (AID 2660);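 further: Tsc2 and p53 null MEFs carrying empty vector with compound for 24 h; percent of cells above a phospho-rpS6 to PI ratio cutoff in each well; series mostly up to about 38 µM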
How it was run: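 Cells are plated, treated with compound for 24 hrs at 37 degree Celsius, then fixed, blocked and immunostained for phospho-rpS6 Ser235/236. Propidium iodide counterstain follows. Per-well % positive cells is derived from the PI-normalized phospho-S6 signal.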

[5] = High Content Imaging Cell-Based qHTS for Inhibitors of the mTORC1 Signaling Pathway in MEF (Tsc2-/-, p53-/-) Cells (AID 2666);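 further: percent of cells scored positive for phospho-rpS6 Ser235/236 immunostaining by imaging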; further: potency means the concentration at half of the fitted maximal effect
How it was run: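 Inhibition of rpS6 phosphorylation is measured by immunofluorescence imaging in empty-vector Tsc2-/-, p53-/- mouse embryonic fibroblasts after 24 hrs compound exposure at 37 degree Celsius. Results are reported as % positive cells per well.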

[6] = High Content Imaging Cell-Based qHTS for Inhibitors of the mTORC1 Signaling Pathway in MEF Cells (AID 2667);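 further: Tsc2-/- p53-/- MEFs stably re-expressing wild-type Tsc2 exposed 24 h; series mostly up to about 38 µM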
How it was run: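 Fixed-cell imaging of phospho-S6 (Ser235/236, Alexa-488) after 24 hrs of compound treatment at 37 degree Celsius. Signal was normalized to Hoechst, and thresholds from the highest and lowest wells split cells into % active versus % non-active.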

[7] = Cytometry Cell-Based qHTS for Inhibitors of the mTORC1 Signaling Pathway in MEF cells (AID 2668);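 further: Tsc2-/- p53-/- mouse embryonic fibroblasts stably re-expressing wild-type Tsc2; percent cells positive for phospho-rpS6 Ser235/236 relative to propidium iodide stain; series mostly up to about 38 µM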
How it was run: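 Read-out: phospho-rpS6 Ser235/236 immunofluorescence normalized to propidium iodide intensity, scored as % active cells against a rapamycin (7.5 nM) threshold. Cells: Tsc2-/-, p53-/- MEFs stably expressing WT Tsc2, compound-treated 24 hrs at 37 degree Celsius.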

[8] = Validation screen for inhibitors of Lassa infection (AID 463096; calls by dose curve; further: potency means the concentration at half of the fitted maximal effect)
[9] = Validation screen for small molecules that induce DNA re-replication in MCF 10A normal breast cells (AID 463097); further: nearly all actives have a fitted effect of over 60% in size; further: potency means the concentration at half of the fitted maximal effect
How it was run: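 250 MCF 10A cells/well; compound pin-transferred; 48 hr, 37 C, 5% CO2; Hoechst 40 min; imaged 405/500-530 nm. Hits = more high-intensity nuclei.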

[10] = target: DNA polymerase III PolC-type (Bacillus subtilis (strain 168)) (UniProt P13267); test: qHTS Validation Assay for the Inhibitors of DNA Replication in Gram-Positive Bacteria (AID 485295);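 further: reconstituted holoenzyme with PolC plus beta clamp SSB and primase; PicoGreen fluorescence of double-stranded DNA made on primed circular M13 template; series mostly up to about 57 µM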
How it was run: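 PicoGreen fluorescence (ex 480–485/em 535–540 nm) reports dsDNA synthesized on ssM13Gori template with dNTPs/NTPs. Enzyme: holoenzyme rebuilt from purified PolC, beta subunit, SSB and primase. Compound preincubated before substrate addition; RT throughout.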

[11] = target: Tumor susceptibility gene 101 protein (Homo sapiens) (UniProt Q99816); test: qHTS Validation Assay for Iinhibitors of HIV-1 Budding by Blocking the Interaction of PTAP/TSG101 (AID 485342; calls by dose curve)
Tumor susceptibility gene 101 protein (Homo sapiens), sequence (Q99816 whole entry, looked up, the tested form may be a part): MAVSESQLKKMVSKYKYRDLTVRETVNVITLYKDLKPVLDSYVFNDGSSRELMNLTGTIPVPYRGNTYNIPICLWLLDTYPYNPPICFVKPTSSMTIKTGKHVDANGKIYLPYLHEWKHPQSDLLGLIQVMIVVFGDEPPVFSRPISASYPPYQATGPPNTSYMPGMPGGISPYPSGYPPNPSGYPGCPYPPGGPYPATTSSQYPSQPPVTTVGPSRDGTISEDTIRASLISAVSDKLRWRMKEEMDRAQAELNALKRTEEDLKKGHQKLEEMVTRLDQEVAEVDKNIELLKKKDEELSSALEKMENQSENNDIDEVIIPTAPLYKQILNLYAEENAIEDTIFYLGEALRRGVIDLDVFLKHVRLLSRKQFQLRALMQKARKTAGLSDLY
How it was run: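 FP read-out: FITC-PTAP peptide, 50 nM final, binding Tsg101 binding domain, 10 uM final; 20 min r.t.; 10 mM HEPES pH 7.5, 0.15 M NaCl, 0.01% Tween 20, 3 mM EDTA, 0.1 mM TCEP.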

[12] = qHTS Validation Assay to Find Inhibitors of Chronic Active B-Cell Receptor Signaling (AID 485345; active means well fitted curve in the direction sought with a large enough effect in the main read-out, with a control signal flat, not every such curve was filed as active)
How it was run: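 TMD8 ABC-DLBCL cells with dox-inducible green luciferase–IκBα fusion and red native luciferase; compounds 46 uM–3 nM, 4 h at 37C with doxycycline in 0.5% FBS IMDM. Green/red ratio normalized to basal and 10 uM MG-132.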

[13] = target: Beta-2 adrenergic receptor (Homo sapiens) (UniProt P07550); test: qHTS validation assay of beta-arrestin-biased ligands of beta2-adrenergic receptor (AID 485366)
Beta-2 adrenergic receptor (Homo sapiens), sequence (P07550 whole entry, looked up): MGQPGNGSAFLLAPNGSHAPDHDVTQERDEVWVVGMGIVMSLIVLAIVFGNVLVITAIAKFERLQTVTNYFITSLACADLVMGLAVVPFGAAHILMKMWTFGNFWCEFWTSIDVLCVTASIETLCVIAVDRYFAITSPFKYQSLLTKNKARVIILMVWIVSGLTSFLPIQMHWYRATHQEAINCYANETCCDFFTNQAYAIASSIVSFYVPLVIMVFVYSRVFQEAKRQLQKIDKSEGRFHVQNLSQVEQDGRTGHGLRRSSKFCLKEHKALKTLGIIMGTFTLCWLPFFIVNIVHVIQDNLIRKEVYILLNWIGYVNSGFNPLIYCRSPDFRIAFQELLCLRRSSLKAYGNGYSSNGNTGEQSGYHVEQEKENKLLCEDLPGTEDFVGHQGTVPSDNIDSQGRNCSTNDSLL
How it was run: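 Compound series up to 46 microM applied to beta2-AR/beta-arrestin Tango cells, 18 hr, 37 degrees C, 5% CO2. Read-out: tTA-driven luciferase luminescence, converted to %Activity; concentration-response curves assigned curve classes.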

[14] = target: ATP-dependent 6-phosphofructokinase (Trypanosoma brucei brucei) (UniProt O15648); test: qHTS Validation Assay to Find Inhibitors of T. brucei phosphofructokinase (AID 485368)
ATP-dependent 6-phosphofructokinase (Trypanosoma brucei brucei), sequence (O15648 whole entry, looked up): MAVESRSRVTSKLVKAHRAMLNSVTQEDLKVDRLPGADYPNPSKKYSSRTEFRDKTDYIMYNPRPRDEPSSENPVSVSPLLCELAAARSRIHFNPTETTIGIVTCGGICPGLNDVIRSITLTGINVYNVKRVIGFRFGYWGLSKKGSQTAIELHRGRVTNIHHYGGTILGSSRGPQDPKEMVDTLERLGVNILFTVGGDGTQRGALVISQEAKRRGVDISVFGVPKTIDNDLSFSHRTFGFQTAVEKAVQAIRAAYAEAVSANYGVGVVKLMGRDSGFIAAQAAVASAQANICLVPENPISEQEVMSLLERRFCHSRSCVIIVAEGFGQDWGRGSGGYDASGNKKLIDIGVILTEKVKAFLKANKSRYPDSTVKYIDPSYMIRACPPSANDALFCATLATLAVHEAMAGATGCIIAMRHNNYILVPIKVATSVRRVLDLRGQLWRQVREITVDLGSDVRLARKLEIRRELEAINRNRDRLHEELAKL
How it was run: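 qHTS format, up to 57 uM. PFK 1.25 nM; F6P 0.5 mM; ATP 0.1 mM; 5 mM MgCl2, 0.01% Tween20, 0.1% BSA; 0.1 M TEA pH 8.0; 45 min RT; ADP-Glo readout; no-enzyme control = full inhibition.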

[15] = Quantitative high throughput screen for delayed death inhibitors of the malarial parasite plastid, 48 hour incubation (AID 488752); further: nearly all actives have a fitted effect of over 65% in size; further: potency means the concentration at half of the fitted maximal effect
How it was run: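 Cultures: infected erythrocytes at final 2% hematocrit and 0.1% parasitemia in Albumax-supplemented RPMI. Parasites express integrated firefly luciferase. Incubation with compound lasts 48 h before luminescent detection of remaining reporter activity.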

[16] = qHTS Assay for Identification of Small Molecule Inducers of Hypoxia Response (AID 2120; active means well fitted curve in the direction sought with a large enough effect in the signal ratio, with a control signal flat, not every such curve was filed as active; the % refers to the signal ratio)
How it was run: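 HRE-bla ME-180, 2500 cells/well, 0.5% dialyzed FBS medium; cpd titration, 17 h 37 degrees C; CCF4 2.5 h RT; Ex 405, Em 460/530 ratio -> %Activity, AC50.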

[17] = target: Ubiquitin carboxyl-terminal hydrolase 2 (Homo sapiens) (UniProt O75604); test: qHTS Validation Assay for Inhibitors of Ubiquitin-specific Protease USP2a Using CHOP2 as the Reporter (AID 463106)
Ubiquitin carboxyl-terminal hydrolase 2 (Homo sapiens), sequence (O75604 whole entry, looked up): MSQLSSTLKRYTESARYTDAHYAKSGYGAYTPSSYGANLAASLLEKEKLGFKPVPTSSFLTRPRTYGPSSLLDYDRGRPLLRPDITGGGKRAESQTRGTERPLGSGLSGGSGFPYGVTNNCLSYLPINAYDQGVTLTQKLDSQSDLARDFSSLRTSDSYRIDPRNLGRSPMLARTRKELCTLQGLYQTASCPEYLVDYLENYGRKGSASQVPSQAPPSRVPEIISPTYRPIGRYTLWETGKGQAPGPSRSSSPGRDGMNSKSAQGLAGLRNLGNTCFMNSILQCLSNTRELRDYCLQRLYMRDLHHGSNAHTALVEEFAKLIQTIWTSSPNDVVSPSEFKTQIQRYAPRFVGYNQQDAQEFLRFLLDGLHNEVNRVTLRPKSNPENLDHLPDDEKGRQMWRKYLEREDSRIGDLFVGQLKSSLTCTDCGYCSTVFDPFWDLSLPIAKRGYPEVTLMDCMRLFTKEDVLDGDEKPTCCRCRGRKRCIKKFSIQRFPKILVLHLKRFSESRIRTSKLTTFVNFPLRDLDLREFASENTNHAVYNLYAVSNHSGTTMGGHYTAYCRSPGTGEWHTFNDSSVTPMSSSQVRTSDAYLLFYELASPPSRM
How it was run: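 Inhibition is expressed relative to NEM as the full-inhibition control, with concentration-response curves classed by fit quality, magnitude and activity. Enzyme (USP2 core, 10nM) meets 25nM Ub-CHOP2 after compound preincubation; readings are taken at 60min.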

[18] = Quantitative high throughput screen for delayed death inhibitors of the malarial parasite plastid, 96 hour incubation (AID 488745); further: nearly all actives have a fitted effect of over 70% in size; further: potency means the concentration at half of the fitted maximal effect
How it was run: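 Two-generation (96 h) exposure of luciferase-reporter P. falciparum in erythrocytes, 2% hematocrit, 0.1% parasitemia final, 37 C, 5% CO2, RPMI 1640 with 0.5% Albumax. Growth inhibition scored by reduced luminescence.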

[19] = target: Endonuclease 4 (Escherichia coli (strain K12)) (UniProt P0A6C1); test: Counterscreen for APE1 Inhibitors: qHTS Assay for Inhibitors of Endonuclease IV (AID 2565)
How it was run: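 Measured as reaction progress, the fluorescence gain between first and third kinetic reads after adding 50 nM TAMRA/BHQ-2 THF duplex to 2 nM enzyme preincubated 15 min with compound; 2 mM MgCl2, pH 7.5.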

[20] = target: DNA repair nuclease/redox regulator APEX1 (Homo sapiens) (UniProt P27695); test: Confirmation qHTS Assay for Inhibitors of the Human Apurinic/apyrimidinic Endonuclease 1 (APE1) (AID 2572);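 further: fluorescence gain from purified APE1 cutting a TAMRA/BHQ-2 THF abasic duplex; nearly all actives have a fitted effect of over 30% in size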
DNA repair nuclease/redox regulator APEX1 (Homo sapiens), sequence (P27695 whole entry, looked up): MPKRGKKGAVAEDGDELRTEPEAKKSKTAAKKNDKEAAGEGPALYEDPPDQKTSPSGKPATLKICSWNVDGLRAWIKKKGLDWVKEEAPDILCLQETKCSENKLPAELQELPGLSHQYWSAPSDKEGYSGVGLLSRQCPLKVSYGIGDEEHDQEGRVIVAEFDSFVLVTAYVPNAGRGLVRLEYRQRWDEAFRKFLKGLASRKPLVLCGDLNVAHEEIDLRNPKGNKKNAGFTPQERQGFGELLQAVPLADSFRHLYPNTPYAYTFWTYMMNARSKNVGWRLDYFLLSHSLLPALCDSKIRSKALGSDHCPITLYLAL
How it was run: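 APE1 endonuclease activity was assessed as fluorescence released when the enzyme nicked a quenched abasic-site duplex (50 nM final). Compounds were preincubated with enzyme 15 min at room temperature before substrate addition.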

Measured: Potency

NC(C(=O)O)c1cc(=O)[nH]o1 (centres undefined)
inactive: [1] | [2] | [3] | [4] | [5] | [6] | [7] | [8] | [9] | [10] | [11] | [12] | [13] | [14] | [15]

C[C@]12CCC(=O)C[C@@H]1CC[C@@H]1[C@@H]2CC[C@]2(C)[C@@H](O)CC[C@@H]12
inactive: [16]

O=C/C=C/c1ccccc1
inactive: [16]

NCCc1ccc(S(=O)(=O)F)cc1
inactive: [1] | [2] | [3] | [4] | [5] | [7] | [8] | [9] | [17] | [10] | [11] | [12] | [13] | [14] | [18] | [15]

Clc1ccccc1Cl
inactive: [16]

NC(=O)COc1c(F)cc(SCCNS(=O)(=O)c2ccccc2)cc1F
inactive: [1] | [2] | [3] | [4] | [5] | [6] | [7] | [8] | [9] | [10] | [11] | [13] | [18] | [15]

CC(=O)NBr
inactive: [1] | [2] | [19] | [20] | [4] | [5] | [7] | [8] | [9] | [10] | [11] | [12] | [14] | [18] | [15]

O=[N+]([O-])c1ccccc1
inactive: [16]

CO[C@H]1CC=C2CCN3CCC4=C(CC(=O)OC4)[C@]23C1
inactive: [1] | [2] | [4] | [5] | [6] | [7] | [8] | [9] | [17] | [10] | [11] | [12] | [13] | [14] | [18]

CN1C2CCC1CC(OC(c1ccccc1)c1ccccc1N)C2 (centres undefined)
inactive: [1] | [2] | [3] | [4] | [5] | [8] | [9] | [17] | [10] | [12] | [14] | [18] | [15]

CCn1cnc2c(Nc3cccc(Cl)c3)nc(N[C@@H]3CCCC[C@@H]3N)nc21
active: [5] 18.5 µM | [9] 3.55 µM | [18] 0.208 µM | [15] 5.86 µM
inactive: [1] | [2] | [3] | [17] | [10] | [11] | [14]

c1ccc2c(c1)[I+]c1ccccc1-2
active: [5] 3.29 µM | [8] 0.251 µM | [9] 6.31 µM | [18] 0.131 µM | [15] 0.147 µM
inactive: [1] | [2] | [3] | [19] | [17] | [10] | [11] | [14]

S=C=S
inactive: [16]

CCCCCCCCOC(=O)c1ccccc1C(=O)OCCCCCCCC
inactive: [16]

C=CCN=C=S
inactive: [16]

Oc1ccc2c3c1O[C@H]1c4oc5ccccc5c4C[C@@]4(O)C(C2)N(CC2CC2)CCC314 (some centres undefined)
active: [8] 7.94 µM | [18] 7.38 µM
inactive: [1] | [2] | [3] | [4] | [5] | [9] | [17] | [10] | [11] | [12] | [14]

O=S1(=O)N(CCN2CC=C(c3c[nH]c4cc(F)ccc34)CC2)c2cccc3c2N1CCC3
inactive: [1] | [2] | [3] | [4] | [5] | [7] | [8] | [17] | [10] | [11] | [12] | [13]
active: [9] 14.1 µM | [18] 0.465 µM | [15] 1.47 µM

O=C(O)C(Cl)(Cl)Cl
inactive: [16]

O=[N+]([O-])c1cc(O)c(O)c([N+](=O)[O-])c1
inactive: [1] | [2] | [3] | [4] | [5] | [6] | [7] | [9] | [10] | [11] | [12] | [13] | [18] | [15]

ClC(Cl)(Cl)Cl
inactive: [16]

CC(C)Nc1ccc(Nc2ccccc2)cc1
inactive: [16]

CN(C(=O)Cc1ccc(Cl)c(Cl)c1)C(CN1CCCC1)c1cccc(OCC(=O)O)c1 (centres undefined)
inactive: [1] | [2] | [3] | [4] | [5] | [6] | [7] | [8] | [9] | [17] | [10] | [12] | [13] | [14] | [18] | [15]

CCCCCl
inactive: [16]

CCOC(=O)c1ncn2c1[C@@H]1CCCN1C(=O)c1cc(OC)ccc1-2
inactive: [1] | [2] | [4] | [5] | [6] | [7] | [8] | [9] | [17] | [10] | [11] | [12] | [13] | [14] | [18] | [15]

C[C@H]1CCC[C@H](O)CCCCCc2cc(O)cc(O)c2C(=O)O1
inactive: [16]

O=Cc1ccco1
inactive: [16]

O=C1CCO1
inactive: [16]

[O]=[Cd]
inactive: [16]

NCCc1c[nH]c2ccc(C(N)=O)cc12
inactive: [1] | [2] | [3] | [4] | [5] | [7] | [8] | [9] | [17] | [10] | [11] | [12] | [13] | [14] | [18] | [15]

Cc1sc2ccccc2c1CC1=NCCN1
inactive: [1] | [2] | [3] | [4] | [5] | [7] | [8] | [9] | [17] | [10] | [11] | [12] | [14] | [18] | [15]

NNC(N)=O
inactive: [1] | [2] | [3] | [4] | [5] | [6] | [7] | [8] | [9] | [17] | [10] | [12] | [13] | [14] | [18] | [15]

CC(C)CCON=O
inactive: [16]
